Assay results published in PubChem BioAssay.

System: Noggin (protein binding on small-molecule microarray)
Experiment: small molecules binding Noggin protein – biochemical, 635/667 nm fluorescence, primary screen (AID 1095);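 further: score merges 667 nm feature fluorescence with signal to noise over triplicate slides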
Conditions: 635 nm fluorescence, higher = more signal

Q: COC(=O)[C@@]1(Cc2ccccc2)[C@H]2c3cc(C(=O)N4CCCC4)n(CCSCCO)c3C[C@H]2CN1C(=O)c1ccccc1 was tested. Which composite z-score did it give?
A: 0.511

Q: Which composite z-score does the source give for CCOC(=O)C1=C[C@@H](C(C)(C)C)N(S(=O)(=O)c2ccc(C)cc2)[C@H]1c1cccc(Cl)c1 here?
A: 1.04

Q: C=C[C@H](C)[C@H](OC(=O)Nc1ccc(OC)cc1)c1ccc(OCCO)cc1 was tested. Which composite z-score did it give?
A: -1.14

Q: How did the composite z-score turn out when C[C@]1(C(=O)O)c2ccccc2C(=O)N(Cc2ccc(OC(F)(F)F)cc2)[C@H]1c1ccc(CO)cc1 was run?
A: -0.94

Target: Neurogenic locus notch homolog protein 3 (Homo sapiens) (UniProt Q9UM47)
Sequence (Q9UM47 whole entry, looked up): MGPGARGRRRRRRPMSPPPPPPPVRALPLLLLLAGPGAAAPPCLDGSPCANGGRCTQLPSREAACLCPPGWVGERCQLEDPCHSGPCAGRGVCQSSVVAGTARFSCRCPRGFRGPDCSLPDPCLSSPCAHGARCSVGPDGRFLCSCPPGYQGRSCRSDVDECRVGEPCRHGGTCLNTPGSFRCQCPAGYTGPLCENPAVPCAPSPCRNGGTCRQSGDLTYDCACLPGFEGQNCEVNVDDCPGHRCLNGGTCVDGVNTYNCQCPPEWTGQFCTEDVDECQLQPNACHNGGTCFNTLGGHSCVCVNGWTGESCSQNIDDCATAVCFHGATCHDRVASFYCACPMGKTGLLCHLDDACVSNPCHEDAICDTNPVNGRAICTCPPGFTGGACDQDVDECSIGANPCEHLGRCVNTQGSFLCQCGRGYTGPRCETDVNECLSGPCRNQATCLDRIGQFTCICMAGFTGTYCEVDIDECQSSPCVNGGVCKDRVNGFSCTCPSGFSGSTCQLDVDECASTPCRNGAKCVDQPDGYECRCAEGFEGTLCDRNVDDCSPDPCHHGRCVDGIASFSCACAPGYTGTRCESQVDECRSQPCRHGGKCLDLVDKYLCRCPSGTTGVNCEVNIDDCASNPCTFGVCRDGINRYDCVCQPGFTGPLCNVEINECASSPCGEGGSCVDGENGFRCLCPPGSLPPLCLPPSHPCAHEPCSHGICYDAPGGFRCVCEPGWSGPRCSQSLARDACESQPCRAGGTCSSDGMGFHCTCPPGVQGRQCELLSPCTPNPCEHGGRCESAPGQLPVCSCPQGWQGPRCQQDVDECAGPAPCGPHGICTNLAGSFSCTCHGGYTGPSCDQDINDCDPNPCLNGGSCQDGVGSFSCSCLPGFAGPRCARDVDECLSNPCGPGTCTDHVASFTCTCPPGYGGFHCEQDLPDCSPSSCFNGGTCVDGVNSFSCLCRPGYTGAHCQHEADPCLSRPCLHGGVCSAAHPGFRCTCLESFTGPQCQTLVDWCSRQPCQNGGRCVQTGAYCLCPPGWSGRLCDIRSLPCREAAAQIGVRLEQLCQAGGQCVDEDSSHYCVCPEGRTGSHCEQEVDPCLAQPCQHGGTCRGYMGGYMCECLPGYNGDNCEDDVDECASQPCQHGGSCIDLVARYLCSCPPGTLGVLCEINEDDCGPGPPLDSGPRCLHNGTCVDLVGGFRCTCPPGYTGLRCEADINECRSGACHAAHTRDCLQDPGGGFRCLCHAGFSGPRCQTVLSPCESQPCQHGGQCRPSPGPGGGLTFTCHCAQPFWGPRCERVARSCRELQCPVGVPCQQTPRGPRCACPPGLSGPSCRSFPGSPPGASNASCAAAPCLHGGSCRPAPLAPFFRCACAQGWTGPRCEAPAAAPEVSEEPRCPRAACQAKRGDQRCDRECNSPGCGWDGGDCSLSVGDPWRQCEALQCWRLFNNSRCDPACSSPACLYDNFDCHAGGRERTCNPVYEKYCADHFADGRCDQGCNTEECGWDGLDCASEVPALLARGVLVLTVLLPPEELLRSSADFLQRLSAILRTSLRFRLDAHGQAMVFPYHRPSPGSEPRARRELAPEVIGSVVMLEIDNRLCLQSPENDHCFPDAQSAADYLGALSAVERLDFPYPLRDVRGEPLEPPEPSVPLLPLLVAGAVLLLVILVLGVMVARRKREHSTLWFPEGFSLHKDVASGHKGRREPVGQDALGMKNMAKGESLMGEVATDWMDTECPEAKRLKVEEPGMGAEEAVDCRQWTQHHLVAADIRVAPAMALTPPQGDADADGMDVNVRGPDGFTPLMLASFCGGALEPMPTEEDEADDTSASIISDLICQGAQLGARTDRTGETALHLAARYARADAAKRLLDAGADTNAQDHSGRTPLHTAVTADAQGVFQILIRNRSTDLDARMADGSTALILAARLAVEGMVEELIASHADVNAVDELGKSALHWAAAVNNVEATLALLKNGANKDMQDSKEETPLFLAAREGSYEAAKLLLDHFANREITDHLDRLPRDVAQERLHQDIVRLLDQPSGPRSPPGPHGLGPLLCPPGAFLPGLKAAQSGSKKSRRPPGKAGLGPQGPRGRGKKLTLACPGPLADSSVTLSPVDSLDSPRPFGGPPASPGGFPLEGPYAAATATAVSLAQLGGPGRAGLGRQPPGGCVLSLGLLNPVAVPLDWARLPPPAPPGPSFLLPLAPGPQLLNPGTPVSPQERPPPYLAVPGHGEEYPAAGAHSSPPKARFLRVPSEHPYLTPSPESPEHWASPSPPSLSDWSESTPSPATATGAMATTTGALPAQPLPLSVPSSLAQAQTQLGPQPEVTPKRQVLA
Experiment: small molecules binding NOTCH3 protein – biochemical, 635/667 nm fluorescence, primary screen (AID 1096)
Conditions: small-molecule microarray, 635 nm fluorescence, higher = more signal

Q: How did the composite z-score turn out when COc1cc(NN2C(C(O)c3ccc(I)cc3)C=CC3C(=O)N(c4ccccc4)C(=O)C32)cc(OC)c1OC (stereo not given) was run?
A: 1.05

Q: For CN(C)CCCC[C@@H]1NC(=O)[C@@H]2C[C@H](C(=O)O)[C@H](c3cccc(OCCO)c3)N2C1=O, which composite z-score is on record?
A: -0.0905

Q: For CN1C(=O)C2C=CC(C(O)c3cc(C(F)(F)F)cc(C(F)(F)F)c3)N(Nc3ccccc3)C2C1=O (stereo not given), which composite z-score is on record?
A: 0.377

Q: With C=C(/C(=C/C[C@H](OC(=O)c1ccncc1)c1ccccc1OCCO)c1cnc2ccccc2c1)C(C)C as the compound, how does the composite z-score read?
A: 1.02

Q: With COC(=O)[C@@]1(Cc2ccccc2CN=[N+]=[N-])N=C(c2ccc(OCCCO)cc2)O[C@H]1c1ccccc1 as the compound, how does the composite z-score read?
A: 0.107

Q: For C=CCC(OC(C)=O)[C@@H]1[C@@H](N(Cc2cccc3ccccc23)C(=O)c2ccc(-c3ccccc3)cc2)c2cc(OCCCO)ccc2N1C(=O)c1ccc(-c2ccccc2)cc1 (stereo not given in full), which composite z-score is on record?
A: -0.234

Q: COC(=O)[C@@]1(Cc2ccc(F)cc2)[C@H]2c3cc(C(=O)N(C)C)n(Cc4c(CO)[nH]cc(C)c4=O)c3C[C@H]2CN1C(=O)c1ccccc1 was tested. Which composite z-score did it give?
A: -0.032

Q: Which composite z-score does the source give for CN(C)C(=O)[C@]1(CCS(=O)(=O)c2ccccc2)N=C(c2ccc(OCCCO)cc2)O[C@@H]1c1ccccc1 here?
A: 1.01

Q: How did the composite z-score turn out when CC(C)OC(=O)CC(=O)CC(O)c1ccc([N+](=O)[O-])cc1 (stereo not given) was run?
A: 0.422

Q: With CCN(CC)c1ccc(N2CC=CC34O[C@@H]5/C=C\CCC(C)OC(=O)C5[C@H]3C(=O)N(C(C)CO)[C@@H]4C2=O)cc1 (stereo not given in full) as the compound, how does the composite z-score read?
A: -0.419

Q: With Cc1ccc(C(C)CC(O)C2C=CC3C(=O)N(c4ccccc4)C(=O)C3N2Nc2ccc(C#N)cc2)o1 (stereo not given) as the compound, how does the composite z-score read?
A: 1.13

Q: With Cc1ccc(F)cc1S(=O)(=O)N[C@@H]1CCN(Cc2cccc3[nH]ccc23)C1 as the compound, how does the composite z-score read?
A: 0.56

Q: For O=C1C2C=CC(C(O)c3ccco3)N(Nc3ccccc3)C2C(=O)N1c1ccccc1 (stereo not given), which composite z-score is on record?
A: 0.504

Q: How did the composite z-score turn out when CCOC(=O)C1=CCC(c2ccco2)N(S(=O)(=O)c2ccc(C)cc2)C1 (stereo not given) was run?
A: 1.08

Q: With O=C(NCCN1CCOCC1)[C@@H]1c2ccccc2C(=O)N(Cc2ccccc2)[C@H]1c1ccc(CO)cc1 as the compound, how does the composite z-score read?
A: -0.036

Q: With CCOC(=O)C1=C[C@@H](c2ccccc2)N(S(=O)(=O)c2ccc(C)cc2)[C@H]1c1ccccc1 as the compound, how does the composite z-score read?
A: 0.552

Q: With COCCOC(=O)N1C(=O)[C@@]2(c3cc(C#Cc4ccc(OC)cc4)ccc31)[C@H](c1ccc(OCCO)cc1)N1[C@H](c3ccccc3)[C@H](c3ccccc3)OC(=O)[C@H]1[C@@H]2C(=O)Nc1nc2ccccc2s1 as the compound, how does the composite z-score read?
A: 0.95

Q: How did the composite z-score turn out when [N-]=[N+]=Nc1ccccc1C[C@]1(C(=O)O)N=C(c2ccc(OCCCO)cc2)O[C@H]1c1ccccc1N=[N+]=[N-] was run?
A: 0.942

Q: With CC=CC(O)C1C=CC2C(=O)NC(=O)C2N1Nc1ccccn1 (stereo not given) as the compound, how does the composite z-score read?
A: 0.542

Q: How did the composite z-score turn out when CCOC(=O)C1=C[C@@H](C(C)(C)C)N(S(=O)(=O)c2ccc(C)cc2)[C@H]1c1ccccc1 was run?
A: 1.07

Q: How did the composite z-score turn out when COC(=O)[C@@]1(Cc2ccc(F)cc2)[C@H]2c3cc(C(=O)N4CCCC4)n(CC4CC4)c3C[C@H]2CN1C(=O)c1ccccc1 was run?
A: 1.1

Q: With CO[C@H]1O[C@H](CO)[C@@H](OC(=O)Nc2ccc(C#N)cc2)[C@@H]2OC(=O)[C@H](Cc3cccc(Br)c3)C/C=C/C[C@@H](Cc3cccc(Br)c3)C(=O)O[C@@H]12 as the compound, how does the composite z-score read?
A: 0.733

Q: COC(=O)[C@@]1(Cc2ccccc2)[C@H]2c3cc(C(=O)N(C)C)n(CCn4cc([N+](=O)[O-])nc4C)c3C[C@H]2CN1C(=O)c1ccccc1 was tested. Which composite z-score did it give?
A: 1.03

Q: For Cc1ccc(N2C(=O)c3ccccc3[C@](C)(C(=O)NCc3ccccc3)[C@@H]2c2ccc(CO)cc2)nc1, which composite z-score is on record?
A: -0.456

Q: For COC(=O)[C@@]1(Cc2ccc(F)cc2)[C@H]2c3cc(C(=O)N4CCCC4)n(C)c3C[C@H]2CN1C(=O)c1ccccc1, which composite z-score is on record?
A: 0.405

Q: CC(C)C(=C=CC[C@@H](O)c1cccc(OCCO)c1)C[C@@H](O)c1ccccn1 was tested. Which composite z-score did it give?
A: 0.603

Q: With O=C(O)[C@H]1C[C@H]2C(=O)N[C@@H](Cc3ccccc3)C(=O)N2[C@H]1c1cccc(OCCO)c1 as the compound, how does the composite z-score read?
A: 0.814

Q: For COc1ccc([Si](C)(C)[C@@H]2[C@@H](CC(=O)N3Cc4ccccc4C[C@H]3CO)O[C@]3(C(=O)N(Cc4ccc(N5CCC5=O)cc4)c4ccccc43)[C@H]2C)cc1, which composite z-score is on record?
A: 1.14

Q: Cc1ccc([C@H]2C(C(=O)O)=C[C@@H](C(C)(C)C)N2S(=O)(=O)c2ccc(C)cc2)cc1 was tested. Which composite z-score did it give?
A: 1.04

Q: With CN1C(=O)[C@@]2(Cc3ccccc3)N=C(c3ccc(OCCCO)cc3)O[C@H]2c2ccccc21 as the compound, how does the composite z-score read?
A: 1

Q: How did the composite z-score turn out when COCCCNC(=O)[C@@]1(Sc2ccc(C)cc2)CC(=O)N(C(C)C)[C@@H]1c1ccc(CO)cc1I was run?
A: -0.365

Q: CC(C)C(=C=CC[C@@H](O)c1cccc(OCCO)c1)C[C@@H](O)COCc1ccccc1 was tested. Which composite z-score did it give?
A: 0.541

Q: With COC(=O)[C@@]1(Cc2ccccc2)[C@H]2c3cc(C(=O)N4CCCC4)n(CCSCCO)c3C[C@H]2CN1C(=O)c1ccccc1 as the compound, how does the composite z-score read?
A: 0.899

Q: Which composite z-score does the source give for CCOC(=O)C1=C[C@@H](C(C)(C)C)N(S(=O)(=O)c2ccc(C)cc2)[C@H]1c1cccc(Cl)c1 here?
A: 1.08

Q: C=C[C@H](C)[C@H](OC(=O)Nc1ccc(OC)cc1)c1ccc(OCCO)cc1 was tested. Which composite z-score did it give?
A: -0.36

Q: How did the composite z-score turn out when C[C@]1(C(=O)O)c2ccccc2C(=O)N(Cc2ccc(OC(F)(F)F)cc2)[C@H]1c1ccc(CO)cc1 was run?
A: -0.505
